Data: PubChem BioAssay (NCATS)
Inconclusive results are not listed. Active and inactive are the calls of the source. Unless noted, the call rests on the fitted dose curve; in most records, active means well fitted curve in the direction sought with a large enough effect; inconclusive means small, poorly fitted or top-dose-only effect, or another doubt; inactive means no such curve, though single readings can be large; an effect the other way counts as inactive or inconclusive.

What was measured:
[1] = Cytometric Cell-Based qHTS for Inhibitors of the mTORC1 Signaling Pathway in MEF (Tsc2-/-, p53-/-) Cells (AID 2660);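 further: Tsc2 and p53 null MEFs carrying empty vector with compound for 24 h; percent of cells above a phospho-rpS6 to PI ratio cutoff in each well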
Summary of the method: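 Readout: Alexa-488 phospho-rpS6 (Ser235/236) intensity divided by PI intensity, thresholded against 7.5 nM rapamycin wells and reported as % positive cells. PI cell count served as the viability measure. Compound exposure was 24 hrs at 37 degree Celsius.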

[2] = High Content Imaging Cell-Based qHTS for Inhibitors of the mTORC1 Signaling Pathway in MEF (Tsc2-/-, p53-/-) Cells (AID 2666); details: at 38.3 µM (top of the series);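 further: percent of cells scored positive for phospho-rpS6 Ser235/236 immunostaining by imaging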
Summary of the method: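 Inhibition of rpS6 phosphorylation is measured by immunofluorescence imaging in empty-vector Tsc2-/-, p53-/- mouse embryonic fibroblasts after 24 hrs compound exposure at 37 degree Celsius. Results are reported as % positive cells per well.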

[3] = High Content Imaging Cell-Based qHTS for Inhibitors of the mTORC1 Signaling Pathway in MEF Cells (AID 2667);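 further: Tsc2-/- p53-/- MEFs stably re-expressing wild-type Tsc2 exposed 24 h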
Summary of the method: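 Fixed-cell imaging of phospho-S6 (Ser235/236, Alexa-488) after 24 hrs of compound treatment at 37 degree Celsius. Signal was normalized to Hoechst, and thresholds from the highest and lowest wells split cells into % active versus % non-active.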

[4] = target: Ubiquitin carboxyl-terminal hydrolase 2 (Homo sapiens) (UniProt O75604); experiment: qHTS Validation Assay for Inhibitors of Ubiquitin-specific Protease USP2a Using CHOP2 as the Reporter (AID 463106)
Summary of the method: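 Inhibition is expressed relative to NEM as the full-inhibition control, with concentration-response curves classed by fit quality, magnitude and activity. Enzyme (USP2 core, 10nM) meets 25nM Ub-CHOP2 after compound preincubation; readings are taken at 60min.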

[5] = target: DNA polymerase III PolC-type (Bacillus subtilis (strain 168)) (UniProt P13267); experiment: qHTS Validation Assay for the Inhibitors of DNA Replication in Gram-Positive Bacteria (AID 485295);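 further: reconstituted holoenzyme with PolC plus beta clamp SSB and primase; PicoGreen fluorescence of double-stranded DNA made on primed circular M13 template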
Summary of the method: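 Double-stranded DNA product detected by PicoGreen fluorescence after EDTA quench. Compound incubated with B. subtilis holoenzyme (PolC, beta subunit, SSB, primase) before substrate addition; primed replication of M13Gori with dNTPs and NTPs at room temperature; DMSO defines 0% inhibition.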

[6] = target: Tumor susceptibility gene 101 protein (Homo sapiens) (UniProt Q99816); experiment: qHTS Validation Assay for Iinhibitors of HIV-1 Budding by Blocking the Interaction of PTAP/TSG101 (AID 485342; calls by dose curve)
Summary of the method: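 Fluorescence polarization of 50 nM FITC-PTAP peptide bound to 10 uM Tsg101 binding domain was read after 20 min room-temperature incubation with compounds, in 10 mM HEPES pH 7.5, 0.15 M NaCl, 0.01% Tween 20.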

[7] = qHTS Validation Assay to Find Inhibitors of Chronic Active B-Cell Receptor Signaling (AID 485345; active means well fitted curve in the direction sought with a large enough effect in the main read-out, with a control signal flat, not every such curve was filed as active)
Summary of the method: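 TMD8 ABC-DLBCL cells with dox-inducible green luciferase–IκBα fusion and red native luciferase; compounds 46 uM–3 nM, 4 h at 37C with doxycycline in 0.5% FBS IMDM. Green/red ratio normalized to basal and 10 uM MG-132.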

[8] = target: Beta-2 adrenergic receptor (Homo sapiens) (UniProt P07550); experiment: qHTS validation assay of beta-arrestin-biased ligands of beta2-adrenergic receptor (AID 485366)
Summary of the method: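 Agonist activity is measured as luciferase luminescence downstream of beta-arrestin recruitment to recombinant beta2-AR in Tango cells. Exposure lasts 18 hr at 37 degrees C, and curves are categorized by r2, response size and activity.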

[9] = target: Thioredoxin reductase 1, cytoplasmic (Rattus norvegicus) (UniProt O89049); experiment: qHTS Assay for Substrates of Mammalian Selenoprotein Thioredoxin Reductase 1 (TrxR1) (AID 488772);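 further: a drop in NADPH fluorescence below the no-compound background marks a TrxR1 substrate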
Summary of the method: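 In this dual-purpose format, potential substrates are identified from the first fluorescence read after selenite addition, not from the 8-minute delta. Rat enzyme is preincubated with NADPH and then with compound at ~22 deg C.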

[10] = target: Thioredoxin reductase 1, cytoplasmic (Rattus norvegicus) (UniProt O89049); experiment: qHTS Assay for Inhibitors of Mammalian Selenoprotein Thioredoxin Reductase 1 (TrxR1) (AID 488773);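 further: drop in NADPH fluorescence over an 8 min run after selenite addition; nearly all actives have a fitted effect of over 40% in size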
Summary of the method: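 Inhibition is scored from the loss of NADPH fluorescence between first and last reads of an 8-min kinetic run. Selenite (400 uM) was the substrate, added after 15 min compound preincubation at room temperature.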

[11] = target: Flap endonuclease 1 (Homo sapiens) (UniProt P39748); experiment: qHTS Validation Assay for the Inhibitors of Human Flap endonuclease 1 (FEN1) (AID 488816)
Summary of the method: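 Steps: add FEN1 (10 nM reagent) or buffer only; pin compounds; hold 15 min at room temperature; start with substrate, 50 nM final; read at 0 and 15 min; correct, normalize and fit a four-parameter Hill curve.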

[12] = target: M-phase phosphoprotein 8 (Homo sapiens) (UniProt Q99549); experiment: qHTS Validation Assay for Inhibitors for MPP8 Chromodomain Interactions with Methylated Histone Tails (AID 488949);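 further: AlphaScreen signal from MPP8 chromodomain bound to biotinylated H3K9me3 peptide; top concentration of the series differs between compounds; nearly all actives have a fitted effect of over 55% in size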
Summary of the method: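 AlphaScreen proximity signal from streptavidin donor and Ni-chelate acceptor beads (10 ug/mL each) reported binding of MPP8 to trimethyl-K9 H3(1-18) peptide, both at 50 nM. The complex formed 30 min before a 30 min compound exposure at room temperature, in PBS pH 7.4.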

[13] = target: Chromobox protein homolog 1 (Homo sapiens) (UniProt P83916); experiment: qHTS Validation Assay for Inhibitors of HP1-beta Chromodomain Interactions with Methylated Histone Tails (AID 488953);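 further: loss of AlphaScreen luminescence from HP1-beta binding biotinylated H3K9me3 peptide; nearly all actives have a fitted effect of over 50% in size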
Summary of the method: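 Compounds pinned into a preassembled complex of HP1-beta and trimethyl-K9 histone H3(1-18) biotin peptide (50 nM each; PBS pH 7.4, 0.01% Tween-20). After 30 min, bead-based AlphaScreen detection followed.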

[14] = Cytometry Cell-Based qHTS for Inhibitors of the mTORC1 Signaling Pathway in MEF cells (AID 2668);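 further: Tsc2-/- p53-/- mouse embryonic fibroblasts stably re-expressing wild-type Tsc2; percent cells positive for phospho-rpS6 Ser235/236 relative to propidium iodide stain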
Summary of the method: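 Phospho-rpS6 (Ser235/236) immunofluorescence over PI signal, scored as % positive cells using thresholds from 7.5 nM rapamycin and DMSO wells, after 24 h compound exposure of WT-Tsc2-rescued Tsc2-/-, p53-/- MEFs. PI cell count recorded for viability.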

[15] = qHTS for differential inhibitors of proliferation of Plasmodium falciparum line HB3 (AID 1886);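 further: parasites grown with compound for 72 h before SYBR Green readout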
[16] = target: Ferritin light chain (Equus caballus) (UniProt P02791); experiment: qHTS Validation Assay for Identification of Novel General Anesthetics (AID 2323)
Summary of the method: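 Competitive displacement of the profluorescent anesthetic 1-AMA (50% saturated, PBS) from 10 uM apoferritin, 10 min, room temperature. Activity is normalized 380/535 nm fluorescence; concentration-response fitted with a four-parameter Hill equation.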

[17] = target: ATP-dependent DNA helicase Q1 (Homo sapiens) (UniProt P46063); experiment: qHTS Validation Assay for Inhibitors of RecQ-Like Dna Helicase 1 (RECQ1) (AID 2353)
Summary of the method: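 RECQ1T1 50 nM; forked duplex (20 bp + 30-nt ss tails) 200 nM, ATP 2 mM final; pH 8.0, 2 mM MgCl2, 2.5 ug/ml poly(dI-dC); 15 min compound preincubation; discontinuous kinetic read over 2 h at RT.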

[18] = Validation screen for small molecules that induce DNA re-replication in MCF 10A normal breast cells (AID 463097); further: nearly all actives have a fitted effect of over 60% in size
Summary of the method: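 Read-out is Hoechst total nuclear intensity by fluorescence scanning imager, flagging increased high-DNA-content nuclei. Compounds were incubated with MCF 10A cells for 48 hr (37 C, 5% CO2) before 40 min staining.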

[19] = Quantitative high throughput screen for delayed death inhibitors of the malarial parasite plastid, 96 hour incubation (AID 488745); further: nearly all actives have a fitted effect of over 70% in size
Summary of the method: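 Two-generation (96 h) exposure of luciferase-reporter P. falciparum in erythrocytes, 2% hematocrit, 0.1% parasitemia final, 37 C, 5% CO2, RPMI 1640 with 0.5% Albumax. Growth inhibition scored by reduced luminescence.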

[20] = Quantitative high throughput screen for delayed death inhibitors of the malarial parasite plastid, 48 hour incubation (AID 488752); further: nearly all actives have a fitted effect of over 65% in size
Summary of the method: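 Cultures: infected erythrocytes at final 2% hematocrit and 0.1% parasitemia in Albumax-supplemented RPMI. Parasites express integrated firefly luciferase. Incubation with compound lasts 48 h before luminescent detection of remaining reporter activity.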

Measured: outcome

Chain of M-phase phosphoprotein 8 (Homo sapiens) (Q99549 whole entry, looked up): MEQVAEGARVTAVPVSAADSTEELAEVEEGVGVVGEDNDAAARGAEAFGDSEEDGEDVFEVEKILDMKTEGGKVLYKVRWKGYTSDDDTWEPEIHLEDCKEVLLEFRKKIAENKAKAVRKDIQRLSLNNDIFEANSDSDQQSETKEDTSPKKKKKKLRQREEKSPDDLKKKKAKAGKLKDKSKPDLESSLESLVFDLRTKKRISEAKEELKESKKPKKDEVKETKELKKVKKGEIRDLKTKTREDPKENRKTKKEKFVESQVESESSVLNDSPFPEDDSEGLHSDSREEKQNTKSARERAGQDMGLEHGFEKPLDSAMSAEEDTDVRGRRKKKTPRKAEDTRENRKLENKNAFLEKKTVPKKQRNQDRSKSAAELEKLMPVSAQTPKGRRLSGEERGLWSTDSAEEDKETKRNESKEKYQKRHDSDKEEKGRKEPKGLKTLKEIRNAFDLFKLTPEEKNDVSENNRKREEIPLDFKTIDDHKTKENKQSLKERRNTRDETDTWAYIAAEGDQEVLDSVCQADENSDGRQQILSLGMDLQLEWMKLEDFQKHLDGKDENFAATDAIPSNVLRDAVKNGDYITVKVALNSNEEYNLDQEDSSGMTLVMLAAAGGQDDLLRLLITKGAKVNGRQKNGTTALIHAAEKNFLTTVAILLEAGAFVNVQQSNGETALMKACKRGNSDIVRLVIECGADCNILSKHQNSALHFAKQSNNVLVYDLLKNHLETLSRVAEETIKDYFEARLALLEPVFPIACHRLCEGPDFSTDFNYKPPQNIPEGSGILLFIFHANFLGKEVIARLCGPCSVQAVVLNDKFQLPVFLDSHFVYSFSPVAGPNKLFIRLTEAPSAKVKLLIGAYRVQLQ
Chain of Thioredoxin reductase 1, cytoplasmic (Rattus norvegicus) (O89049 whole entry, looked up): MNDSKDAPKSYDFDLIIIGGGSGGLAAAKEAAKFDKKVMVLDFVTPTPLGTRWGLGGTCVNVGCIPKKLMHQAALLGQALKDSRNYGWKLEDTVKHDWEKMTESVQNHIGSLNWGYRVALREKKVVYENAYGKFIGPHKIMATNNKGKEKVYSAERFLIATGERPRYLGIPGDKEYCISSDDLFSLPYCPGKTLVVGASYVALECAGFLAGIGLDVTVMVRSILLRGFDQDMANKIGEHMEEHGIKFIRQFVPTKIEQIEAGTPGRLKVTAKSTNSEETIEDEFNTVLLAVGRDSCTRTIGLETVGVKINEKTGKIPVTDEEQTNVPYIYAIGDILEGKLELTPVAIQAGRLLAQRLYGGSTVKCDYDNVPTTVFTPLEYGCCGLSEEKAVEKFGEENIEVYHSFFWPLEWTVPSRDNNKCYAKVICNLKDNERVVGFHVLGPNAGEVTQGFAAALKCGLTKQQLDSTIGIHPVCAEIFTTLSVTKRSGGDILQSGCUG
Chain of Tumor susceptibility gene 101 protein (Homo sapiens) (Q99816 whole entry, looked up, the tested form may be a part): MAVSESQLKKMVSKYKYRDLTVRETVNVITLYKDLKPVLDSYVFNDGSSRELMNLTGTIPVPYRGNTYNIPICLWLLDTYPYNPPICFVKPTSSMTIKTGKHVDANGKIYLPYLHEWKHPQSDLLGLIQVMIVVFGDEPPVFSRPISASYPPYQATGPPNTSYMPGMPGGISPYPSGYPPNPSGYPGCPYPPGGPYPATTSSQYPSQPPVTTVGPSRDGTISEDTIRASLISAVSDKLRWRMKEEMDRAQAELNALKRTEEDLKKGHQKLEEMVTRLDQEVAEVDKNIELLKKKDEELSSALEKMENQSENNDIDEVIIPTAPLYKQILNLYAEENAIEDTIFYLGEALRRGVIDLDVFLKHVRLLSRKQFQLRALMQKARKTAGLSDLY
Chain of Ubiquitin carboxyl-terminal hydrolase 2 (Homo sapiens) (O75604 whole entry, looked up): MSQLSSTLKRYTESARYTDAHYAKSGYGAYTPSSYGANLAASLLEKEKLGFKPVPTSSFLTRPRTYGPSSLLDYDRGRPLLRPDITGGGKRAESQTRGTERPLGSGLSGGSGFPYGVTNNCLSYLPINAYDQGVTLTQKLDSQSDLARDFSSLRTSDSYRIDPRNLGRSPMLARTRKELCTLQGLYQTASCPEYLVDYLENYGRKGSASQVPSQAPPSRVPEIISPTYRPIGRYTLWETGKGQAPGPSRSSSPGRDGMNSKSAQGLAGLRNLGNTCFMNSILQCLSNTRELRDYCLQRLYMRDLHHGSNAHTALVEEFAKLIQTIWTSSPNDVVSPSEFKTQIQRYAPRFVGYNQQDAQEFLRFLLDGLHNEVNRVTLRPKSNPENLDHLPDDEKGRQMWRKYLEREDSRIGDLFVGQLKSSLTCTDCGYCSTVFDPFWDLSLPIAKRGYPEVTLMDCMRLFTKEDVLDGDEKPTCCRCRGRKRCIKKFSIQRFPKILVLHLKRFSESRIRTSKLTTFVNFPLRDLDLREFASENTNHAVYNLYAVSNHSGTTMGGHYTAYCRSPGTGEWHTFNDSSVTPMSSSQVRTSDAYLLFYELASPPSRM
Chain of Chromobox protein homolog 1 (Homo sapiens) (P83916 whole entry, looked up): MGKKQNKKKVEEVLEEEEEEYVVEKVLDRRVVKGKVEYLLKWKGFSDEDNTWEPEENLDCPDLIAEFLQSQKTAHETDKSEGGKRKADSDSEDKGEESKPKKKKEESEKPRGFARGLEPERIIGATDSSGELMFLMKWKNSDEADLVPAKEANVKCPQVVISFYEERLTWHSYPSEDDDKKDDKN
Chain of Flap endonuclease 1 (Homo sapiens) (P39748 whole entry, looked up): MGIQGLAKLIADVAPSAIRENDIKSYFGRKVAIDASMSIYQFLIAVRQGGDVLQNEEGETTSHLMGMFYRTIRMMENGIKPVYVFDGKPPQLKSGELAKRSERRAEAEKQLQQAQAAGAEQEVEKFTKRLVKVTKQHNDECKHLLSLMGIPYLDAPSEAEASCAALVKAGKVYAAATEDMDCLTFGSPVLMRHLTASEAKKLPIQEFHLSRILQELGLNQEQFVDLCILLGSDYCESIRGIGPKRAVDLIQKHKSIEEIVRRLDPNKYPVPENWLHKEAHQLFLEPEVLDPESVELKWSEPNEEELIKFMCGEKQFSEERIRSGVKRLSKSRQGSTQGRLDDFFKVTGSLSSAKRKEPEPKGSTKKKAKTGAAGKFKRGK
Chain of Beta-2 adrenergic receptor (Homo sapiens) (P07550 whole entry, looked up): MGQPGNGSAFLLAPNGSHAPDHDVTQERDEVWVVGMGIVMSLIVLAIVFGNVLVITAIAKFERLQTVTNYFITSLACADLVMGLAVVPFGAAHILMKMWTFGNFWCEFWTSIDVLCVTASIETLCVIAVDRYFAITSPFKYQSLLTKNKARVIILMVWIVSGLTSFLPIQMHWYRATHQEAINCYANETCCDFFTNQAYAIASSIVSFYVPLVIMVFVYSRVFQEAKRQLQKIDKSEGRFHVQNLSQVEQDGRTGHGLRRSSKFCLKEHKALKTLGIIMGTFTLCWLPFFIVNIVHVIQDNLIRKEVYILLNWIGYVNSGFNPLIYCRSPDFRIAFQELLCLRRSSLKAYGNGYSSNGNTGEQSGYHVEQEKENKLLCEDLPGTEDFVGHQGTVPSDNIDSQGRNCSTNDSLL
Chain of DNA polymerase III PolC-type (Bacillus subtilis (strain 168)) (P13267 whole entry, looked up): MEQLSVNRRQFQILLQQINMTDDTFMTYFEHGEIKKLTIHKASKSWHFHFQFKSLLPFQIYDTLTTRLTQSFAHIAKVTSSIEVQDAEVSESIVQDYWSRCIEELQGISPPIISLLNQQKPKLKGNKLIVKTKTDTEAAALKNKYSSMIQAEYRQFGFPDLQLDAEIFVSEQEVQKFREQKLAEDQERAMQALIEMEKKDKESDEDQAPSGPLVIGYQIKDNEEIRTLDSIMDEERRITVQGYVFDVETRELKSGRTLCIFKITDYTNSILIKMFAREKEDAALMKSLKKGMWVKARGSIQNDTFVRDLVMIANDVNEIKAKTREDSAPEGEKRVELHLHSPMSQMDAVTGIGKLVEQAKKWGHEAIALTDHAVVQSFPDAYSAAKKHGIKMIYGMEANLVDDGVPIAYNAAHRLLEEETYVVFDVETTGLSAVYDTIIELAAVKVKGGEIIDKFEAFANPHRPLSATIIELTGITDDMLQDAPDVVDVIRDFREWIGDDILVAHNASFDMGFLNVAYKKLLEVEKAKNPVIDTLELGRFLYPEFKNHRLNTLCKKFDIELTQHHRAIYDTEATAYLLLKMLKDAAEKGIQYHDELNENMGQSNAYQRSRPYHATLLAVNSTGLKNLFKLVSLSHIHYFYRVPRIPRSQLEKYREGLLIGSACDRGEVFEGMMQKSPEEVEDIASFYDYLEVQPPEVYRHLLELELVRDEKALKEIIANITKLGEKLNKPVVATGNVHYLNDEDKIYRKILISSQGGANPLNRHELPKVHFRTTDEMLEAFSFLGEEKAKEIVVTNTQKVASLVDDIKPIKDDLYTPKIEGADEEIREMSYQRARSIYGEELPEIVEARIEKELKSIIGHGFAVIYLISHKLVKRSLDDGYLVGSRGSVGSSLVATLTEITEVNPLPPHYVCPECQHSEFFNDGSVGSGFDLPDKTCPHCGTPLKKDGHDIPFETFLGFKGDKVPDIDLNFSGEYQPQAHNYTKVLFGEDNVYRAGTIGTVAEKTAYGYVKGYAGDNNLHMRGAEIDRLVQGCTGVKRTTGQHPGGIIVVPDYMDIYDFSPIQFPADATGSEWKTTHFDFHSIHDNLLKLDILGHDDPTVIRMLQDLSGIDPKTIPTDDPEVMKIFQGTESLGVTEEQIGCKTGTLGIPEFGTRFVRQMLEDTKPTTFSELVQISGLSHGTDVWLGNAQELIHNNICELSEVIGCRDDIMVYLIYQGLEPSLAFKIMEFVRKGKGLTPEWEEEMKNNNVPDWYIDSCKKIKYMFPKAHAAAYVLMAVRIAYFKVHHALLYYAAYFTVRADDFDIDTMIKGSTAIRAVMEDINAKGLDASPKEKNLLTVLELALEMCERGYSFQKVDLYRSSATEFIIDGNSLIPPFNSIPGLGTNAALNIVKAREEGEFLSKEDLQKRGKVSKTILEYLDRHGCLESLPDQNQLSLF
Chain of Ferritin light chain (Equus caballus) (P02791 2-175 limits assumed): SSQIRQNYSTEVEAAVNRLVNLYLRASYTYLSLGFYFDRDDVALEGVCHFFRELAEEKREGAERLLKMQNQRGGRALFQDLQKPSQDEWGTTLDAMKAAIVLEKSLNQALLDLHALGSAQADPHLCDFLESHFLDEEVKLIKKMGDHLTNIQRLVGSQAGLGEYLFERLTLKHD

C=CCc1cccc(C=NNC(=O)CN2CCN(Cc3ccccc3)CC2)c1O
not listed: [14] | [15] | [16] | [17] | [18] | [19] | [20]
inactive: all other assays above

C[C@H]1O[C@@H](n2cc(F)c(=O)[nH]c2=O)[C@H](O)[C@H]1O
not listed: [15] | [16] | [17] | [18] | [19] | [20]
inactive: all other assays above

CCNC(=O)[C@H]1O[C@@H](n2cnc3c(N)nc(NCCc4ccc(CCC(=O)O)cc4)nc32)[C@H](O)[C@H]1O
inactive: [15] | [16] | [17] | [18] | [19] | [20] | [12]
